Records with an inconclusive call do not appear. Active and inactive are the calls of the source. How the source made its calls: active means hit-call score of the fitted dose curve at least 0.9, where 1 is the maximum; inconclusive means response in the unintended direction; inactive means score below 0.9.
Tests used:
[1] = target: guinea pig Serotonin, 5-Hydroxytryptamine Receptor 4 (5HT4), HTR4 (gene 100135548) (UniProt O70528); experiment: NVS_GPCR_g5HT4: NovaScreen (NVS) G Protein-Coupled Receptor Assay for guinea pig Serotonin, 5-Hydroxytryptamine Receptor 4 (5HT4) (AID 2283294)
Sequence of guinea pig Serotonin, 5-Hydroxytryptamine Receptor 4 (5HT4), HTR4 (gene 100135548) (O70528 whole entry, looked up): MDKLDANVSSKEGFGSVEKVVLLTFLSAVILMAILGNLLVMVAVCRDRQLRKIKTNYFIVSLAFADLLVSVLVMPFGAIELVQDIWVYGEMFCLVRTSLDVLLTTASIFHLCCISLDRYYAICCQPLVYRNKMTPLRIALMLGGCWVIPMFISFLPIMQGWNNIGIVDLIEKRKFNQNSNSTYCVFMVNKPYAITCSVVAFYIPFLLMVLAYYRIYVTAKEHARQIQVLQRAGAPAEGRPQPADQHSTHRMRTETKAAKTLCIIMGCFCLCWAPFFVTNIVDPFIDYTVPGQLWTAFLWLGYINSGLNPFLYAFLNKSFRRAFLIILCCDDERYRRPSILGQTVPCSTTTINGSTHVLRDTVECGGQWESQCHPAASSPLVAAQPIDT
Summary of the method: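 Compounds first screened in duplicate at 25 uM, actives followed up in concentration series. Binding measured as displacement of specific radioligand from guinea pig striatal membranes, 1 h, filter-based scintillation read-out versus DMSO baseline.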

[2] = target: rat Serotonin, 5-Hydroxytryptamine Receptor (5HT), Non-Selective Binding, Htr1a (gene 24473) (UniProt P19327); experiment: NVS_GPCR_r5HT_NonSelective: NovaScreen (NVS) G Protein-Coupled Receptor Assay for rat Serotonin, 5-Hydroxytryptamine Receptor (5HT), Non-Selective Binding (AID 2283295)
Sequence of rat Serotonin, 5-Hydroxytryptamine Receptor (5HT), Non-Selective Binding, Htr1a (gene 24473) (P19327 whole entry, looked up): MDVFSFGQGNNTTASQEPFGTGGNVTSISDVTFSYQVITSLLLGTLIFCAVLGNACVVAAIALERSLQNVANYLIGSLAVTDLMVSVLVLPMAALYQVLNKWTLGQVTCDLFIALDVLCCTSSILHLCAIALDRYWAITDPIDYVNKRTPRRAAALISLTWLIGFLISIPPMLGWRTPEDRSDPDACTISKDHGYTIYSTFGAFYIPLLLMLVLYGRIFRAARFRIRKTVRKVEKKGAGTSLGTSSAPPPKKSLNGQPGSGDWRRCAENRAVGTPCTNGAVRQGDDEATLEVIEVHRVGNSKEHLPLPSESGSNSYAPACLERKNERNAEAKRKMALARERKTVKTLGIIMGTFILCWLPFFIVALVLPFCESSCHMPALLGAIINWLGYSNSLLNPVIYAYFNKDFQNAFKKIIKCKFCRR
Summary of the method: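 Rat cortex membrane preparation incubated 1 h with radioligand and test chemical; bound radioactivity counted after filtration. Screening began in duplicate at 25 uM with concentration-series follow-up; fitting relative to DMSO.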

[3] = tested on: rat Adrenergic, Alpha 1B Receptor (Adra1B), gene 24173; experiment: NVS_GPCR_rAdra1B: NovaScreen (NVS) G Protein-Coupled Receptor Assay for rat Adrenergic, Alpha 1B Receptor (Adra1B) (AID 2283297)
Summary of the method: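 Filter-binding radioligand competition on membranes from rat liver, read after 1 h by scintillation counting. Single-concentration duplicate screen at 25 uM, followed by concentration-response on actives, normalised to DMSO.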

[4] = target: rat Adrenergic Receptor, Beta (Adrb), Non-selective Binding, Adrb1 (gene 24925) (UniProt P18090); experiment: NVS_GPCR_rAdrb_NonSelective: NovaScreen (NVS) G Protein-Coupled Receptor Assay for rat Adrenergic Receptor, Beta (Adrb), Non-selective Binding (AID 2283298)
Sequence of rat Adrenergic Receptor, Beta (Adrb), Non-selective Binding, Adrb1 (gene 24925) (P18090 whole entry, looked up): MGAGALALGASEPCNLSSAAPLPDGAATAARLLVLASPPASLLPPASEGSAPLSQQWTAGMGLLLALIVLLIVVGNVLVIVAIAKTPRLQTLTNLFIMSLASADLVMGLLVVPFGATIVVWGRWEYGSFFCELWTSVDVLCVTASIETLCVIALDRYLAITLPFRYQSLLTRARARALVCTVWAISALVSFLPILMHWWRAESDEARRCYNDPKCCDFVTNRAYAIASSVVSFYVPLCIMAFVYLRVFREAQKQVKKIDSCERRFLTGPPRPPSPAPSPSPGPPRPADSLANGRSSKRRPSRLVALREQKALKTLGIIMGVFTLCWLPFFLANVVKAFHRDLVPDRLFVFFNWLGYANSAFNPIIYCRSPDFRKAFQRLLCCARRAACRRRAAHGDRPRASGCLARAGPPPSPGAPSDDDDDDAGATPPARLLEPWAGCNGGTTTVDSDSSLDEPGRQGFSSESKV
Summary of the method: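 Rat cortical membranes incubated 1 h with beta-adrenergic radioligand and test chemical; bound ligand measured by filtration and scintillation counting. Screen at 25 uM duplicate, then concentration series with 50 uM maximum; loss of signal versus DMSO.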

[5] = target: rat Adrenergic Receptor, Alpha 2 (Adra2), Non-selective Binding, Adra2a (gene 25083) (UniProt P22909); experiment: NVS_GPCR_rAdra2_NonSelective: NovaScreen (NVS) G Protein-Coupled Receptor Assay for rat Adrenergic Receptor, Alpha 2 (Adra2), Non-selective Binding (AID 2283299)
Sequence of rat Adrenergic Receptor, Alpha 2 (Adra2), Non-selective Binding, Adra2a (gene 25083) (P22909 whole entry, looked up): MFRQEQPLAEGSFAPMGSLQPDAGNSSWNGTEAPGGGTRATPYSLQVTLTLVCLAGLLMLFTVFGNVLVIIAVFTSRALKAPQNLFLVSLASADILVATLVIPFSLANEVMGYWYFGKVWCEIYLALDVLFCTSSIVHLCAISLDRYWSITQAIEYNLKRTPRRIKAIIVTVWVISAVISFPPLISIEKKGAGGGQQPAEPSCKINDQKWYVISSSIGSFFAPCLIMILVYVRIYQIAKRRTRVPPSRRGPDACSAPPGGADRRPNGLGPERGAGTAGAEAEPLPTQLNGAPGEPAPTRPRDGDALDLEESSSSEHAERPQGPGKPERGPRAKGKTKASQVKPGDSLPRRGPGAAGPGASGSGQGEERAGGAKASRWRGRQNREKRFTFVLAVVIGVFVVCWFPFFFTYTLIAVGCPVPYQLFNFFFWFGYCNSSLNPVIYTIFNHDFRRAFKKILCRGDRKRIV
Summary of the method: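 Filter-based scintillation counting of radioligand binding to rat cortical membrane receptors, measured 1.25 hours post-dosing; loss of signal versus DMSO indicates displacement. Initial single-concentration duplicate at 25 uM, then concentration series.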

Adra2b (gene 24174) = Adra2b (gene 24174) (UniProt P19328); experiment: NVS_GPCR_rmAdra2B: NovaScreen (NVS) G Protein-Coupled Receptor Assay for hybird cells Adrenergic, Alpha 2B Receptor (Adra2B) (AID 2283306)
Sequence of Adra2b (gene 24174) (P19328 whole entry, looked up): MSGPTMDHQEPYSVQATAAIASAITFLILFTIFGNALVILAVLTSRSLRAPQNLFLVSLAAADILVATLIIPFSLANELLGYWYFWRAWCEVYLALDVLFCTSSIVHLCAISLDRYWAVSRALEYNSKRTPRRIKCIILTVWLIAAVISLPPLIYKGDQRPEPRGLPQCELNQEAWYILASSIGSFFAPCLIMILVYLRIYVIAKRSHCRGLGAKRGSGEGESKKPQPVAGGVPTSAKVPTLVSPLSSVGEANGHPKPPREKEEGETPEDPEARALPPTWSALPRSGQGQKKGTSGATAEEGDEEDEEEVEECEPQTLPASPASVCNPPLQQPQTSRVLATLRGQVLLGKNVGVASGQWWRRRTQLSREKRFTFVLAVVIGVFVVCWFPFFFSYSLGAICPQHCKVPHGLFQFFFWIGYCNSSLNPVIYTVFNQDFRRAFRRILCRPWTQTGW
Summary of the method: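 Compounds screened first at 25 uM in duplicate, with actives followed up in concentration-response; specific radioligand displacement from hybrid neuroglioma/blastoma cell membrane preparations measured by filter scintillation counting after 1 h, normalized to DMSO.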

[6] = target: rat Neurokinin-1 Receptor (NK1), Tacr1 (gene 24807) (UniProt P14600); experiment: NVS_GPCR_rNK1: NovaScreen (NVS) G Protein-Coupled Receptor Assay for rat Neurokinin-1 Receptor (NK1) (AID 2283309)
Sequence of rat Neurokinin-1 Receptor (NK1), Tacr1 (gene 24807) (P14600 whole entry, looked up): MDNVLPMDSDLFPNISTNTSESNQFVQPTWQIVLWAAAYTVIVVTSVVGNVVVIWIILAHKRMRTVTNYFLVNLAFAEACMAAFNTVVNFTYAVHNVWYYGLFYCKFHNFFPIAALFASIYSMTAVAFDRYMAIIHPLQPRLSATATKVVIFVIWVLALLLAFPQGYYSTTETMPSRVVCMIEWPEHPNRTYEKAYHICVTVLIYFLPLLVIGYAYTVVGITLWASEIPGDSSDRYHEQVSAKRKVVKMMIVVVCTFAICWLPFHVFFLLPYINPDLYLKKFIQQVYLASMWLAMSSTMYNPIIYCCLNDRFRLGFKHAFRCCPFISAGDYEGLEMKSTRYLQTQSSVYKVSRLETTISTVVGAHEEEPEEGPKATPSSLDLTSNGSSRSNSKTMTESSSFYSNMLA
Summary of the method: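 Competitive radioligand binding to NK1 in rat submaxillary membranes, 1 h incubation, filtration and scintillation read-out. Compounds first screened at 25 uM in duplicate, then concentration-response for actives; signal loss relative to DMSO.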

[7] = target: rat Vasopressin 1 Receptor (V1), Avpr1a (gene 25107) (UniProt P30560); experiment: NVS_GPCR_rV1: NovaScreen (NVS) G Protein-Coupled Receptor Assay for rat Vasopressin 1 Receptor (V1) (AID 2283316)
Summary of the method: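 Concentration-response up to 50 uM for chemicals passing a threshold such as 30% inhibition in an initial duplicate 25 uM screen. Displacement of radioligand from rat liver membranes measured after 1.5 h by filtration and scintillation.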

[8] = target: rat Opioid Receptor, Non-selective Binding, Oprm1 (gene 25601) (UniProt P33535); experiment: NVS_GPCR_rOpiate_NonSelective: NovaScreen (NVS) G Protein-Coupled Receptor Assay for rat Opioid Receptor, Non-selective Binding (AID 2283318)
Sequence of rat Opioid Receptor, Non-selective Binding, Oprm1 (gene 25601) (P33535 whole entry, looked up): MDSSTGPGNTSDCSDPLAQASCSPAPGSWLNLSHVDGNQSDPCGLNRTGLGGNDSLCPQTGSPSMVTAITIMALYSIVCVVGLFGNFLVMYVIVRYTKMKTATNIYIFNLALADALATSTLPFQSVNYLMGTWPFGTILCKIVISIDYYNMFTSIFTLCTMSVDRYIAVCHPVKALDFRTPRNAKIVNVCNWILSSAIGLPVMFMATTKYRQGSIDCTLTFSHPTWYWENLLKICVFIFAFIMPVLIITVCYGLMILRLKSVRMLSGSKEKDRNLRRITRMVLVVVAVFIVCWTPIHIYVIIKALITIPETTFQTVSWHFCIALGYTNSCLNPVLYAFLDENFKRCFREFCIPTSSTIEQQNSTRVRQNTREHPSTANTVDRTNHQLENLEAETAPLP
Summary of the method: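 Filter-based radioligand displacement using rat forebrain membrane preparations, measured 1.5 h post-dosing. Single-concentration duplicate screen at 25 uM, follow-up in concentration series; activity taken as signal loss relative to DMSO.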

[9] = target: rat Histamine Receptor (H3), Hrh3 (gene 85268) (UniProt Q9QYN8); experiment: NVS_GPCR_rH3: NovaScreen (NVS) G Protein-Coupled Receptor Assay for rat Histamine Receptor (H3) (AID 2283303)
Sequence of rat Histamine Receptor (H3), Hrh3 (gene 85268) (Q9QYN8 whole entry, looked up): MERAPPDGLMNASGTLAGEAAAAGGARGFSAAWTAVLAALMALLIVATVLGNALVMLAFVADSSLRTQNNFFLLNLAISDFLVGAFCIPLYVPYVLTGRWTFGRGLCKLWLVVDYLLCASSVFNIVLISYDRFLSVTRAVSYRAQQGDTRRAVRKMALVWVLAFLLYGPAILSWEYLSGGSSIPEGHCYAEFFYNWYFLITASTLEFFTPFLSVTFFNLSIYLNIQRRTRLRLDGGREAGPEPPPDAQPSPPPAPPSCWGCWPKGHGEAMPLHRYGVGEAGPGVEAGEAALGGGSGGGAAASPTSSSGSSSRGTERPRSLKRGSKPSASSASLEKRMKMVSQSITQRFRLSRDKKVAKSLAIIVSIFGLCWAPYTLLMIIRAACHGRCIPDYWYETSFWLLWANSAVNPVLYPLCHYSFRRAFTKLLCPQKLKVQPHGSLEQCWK
Summary of the method: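 Filter-binding radioligand competition on rat forebrain membranes, 1 h incubation; compounds screened at 25 µM in duplicate and followed in concentration series to 50 µM, loss of bound signal vs DMSO.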

[10] = target: mouse Cholecystokinin, CCK2 Receptor (CCKB), Cckbr (gene 12426) (UniProt P56481); experiment: NVS_GPCR_mCKKBCentral: NovaScreen (NVS) G Protein-Coupled Receptor Assay for mouse Cholecystokinin, CCK2 Receptor (CCKB) (AID 2283293)
Summary of the method: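 Mouse forebrain membrane preparation incubated 2 h with chemical and radioligand; bound radioactivity counted after filtration. Single-concentration duplicate screen at 25 uM, then concentration series to 50 uM max for hits, DMSO as baseline.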

[11] = target: rat Gamma-Aminobutyric Acid Type B Receptor (GABBR), Gabbr1 (gene 81657) (UniProt Q9Z0U4); experiment: NVS_GPCR_rGABBR: NovaScreen (NVS) G Protein-Coupled Receptor Assay for rat Gamma-Aminobutyric Acid Type B Receptor (GABBR) (AID 2283301)
Summary of the method: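 Rat cortical membrane preparation, competitive radioligand binding for 1 h with filtration and scintillation readout. Actives from duplicate single-point 25 uM screening proceeded to concentration series with 50 uM top concentration.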

[12] = target: rat Neurokinin-3 Receptor (NK3), Tacr3 (gene 24808) (UniProt P16177); experiment: NVS_GPCR_rNK3: NovaScreen (NVS) G Protein-Coupled Receptor Assay for rat Neurokinin-3 Receptor (NK3) (AID 2283310)
Summary of the method: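 Filter-based radioligand displacement on rat cortex membrane preparations, read by scintillation 2 h post-dose. Chemicals first tested in duplicate at 25 uM; actives followed up in concentration series with a 50 uM maximum.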

[13] = target: rat Opioid Receptor, Non-selective Sodium (Na+) Binding, Oprm1 (gene 25601) (UniProt P33535); experiment: NVS_GPCR_rOpiate_NonSelectiveNa: NovaScreen (NVS) G Protein-Coupled Receptor Assay for rat Opioid Receptor, Non-selective Sodium (Na+) Binding (AID 2283311)
Sequence of rat Opioid Receptor, Non-selective Sodium (Na+) Binding, Oprm1 (gene 25601) (P33535 whole entry, looked up): as the sequence (P33535 whole entry, looked up) above
Summary of the method: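 Filtration radioligand binding on rat forebrain membrane preparations, read 1.5 h after dosing. Single-concentration 25 µM primary screen in duplicate, followed by singleton concentration series to 50 µM max for actives; DMSO baseline.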

[14] = target: rat Neonicotinoid receptor (NNR), Chrna7 (gene 25302) (UniProt Q05941); experiment: NVS_LGIC_rNNR_BungSens: NovaScreen (NVS) Ligand-Gated Ion Channel Assay for rat Neonicotinoid receptor (NNR) (AID 2283315)
Summary of the method: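 Rat cortical membrane preparation incubated 2.5 h with tritiated or iodinated radioligand and test chemical. Bound radioactivity was filtered and counted by scintillation, and displacement was analysed against DMSO.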

[15] = target: rat Glutamate Metabotropic Receptor 5 (MGluR5), Grm5 (gene 24418) (UniProt P31424); experiment: NVS_GPCR_rmMGluR5: NovaScreen (NVS) G Protein-Coupled Receptor Assay for rat Glutamate Metabotropic Receptor 5 (MGluR5) (AID 2283307)
Sequence of rat Glutamate Metabotropic Receptor 5 (MGluR5), Grm5 (gene 24418) (P31424 whole entry, looked up): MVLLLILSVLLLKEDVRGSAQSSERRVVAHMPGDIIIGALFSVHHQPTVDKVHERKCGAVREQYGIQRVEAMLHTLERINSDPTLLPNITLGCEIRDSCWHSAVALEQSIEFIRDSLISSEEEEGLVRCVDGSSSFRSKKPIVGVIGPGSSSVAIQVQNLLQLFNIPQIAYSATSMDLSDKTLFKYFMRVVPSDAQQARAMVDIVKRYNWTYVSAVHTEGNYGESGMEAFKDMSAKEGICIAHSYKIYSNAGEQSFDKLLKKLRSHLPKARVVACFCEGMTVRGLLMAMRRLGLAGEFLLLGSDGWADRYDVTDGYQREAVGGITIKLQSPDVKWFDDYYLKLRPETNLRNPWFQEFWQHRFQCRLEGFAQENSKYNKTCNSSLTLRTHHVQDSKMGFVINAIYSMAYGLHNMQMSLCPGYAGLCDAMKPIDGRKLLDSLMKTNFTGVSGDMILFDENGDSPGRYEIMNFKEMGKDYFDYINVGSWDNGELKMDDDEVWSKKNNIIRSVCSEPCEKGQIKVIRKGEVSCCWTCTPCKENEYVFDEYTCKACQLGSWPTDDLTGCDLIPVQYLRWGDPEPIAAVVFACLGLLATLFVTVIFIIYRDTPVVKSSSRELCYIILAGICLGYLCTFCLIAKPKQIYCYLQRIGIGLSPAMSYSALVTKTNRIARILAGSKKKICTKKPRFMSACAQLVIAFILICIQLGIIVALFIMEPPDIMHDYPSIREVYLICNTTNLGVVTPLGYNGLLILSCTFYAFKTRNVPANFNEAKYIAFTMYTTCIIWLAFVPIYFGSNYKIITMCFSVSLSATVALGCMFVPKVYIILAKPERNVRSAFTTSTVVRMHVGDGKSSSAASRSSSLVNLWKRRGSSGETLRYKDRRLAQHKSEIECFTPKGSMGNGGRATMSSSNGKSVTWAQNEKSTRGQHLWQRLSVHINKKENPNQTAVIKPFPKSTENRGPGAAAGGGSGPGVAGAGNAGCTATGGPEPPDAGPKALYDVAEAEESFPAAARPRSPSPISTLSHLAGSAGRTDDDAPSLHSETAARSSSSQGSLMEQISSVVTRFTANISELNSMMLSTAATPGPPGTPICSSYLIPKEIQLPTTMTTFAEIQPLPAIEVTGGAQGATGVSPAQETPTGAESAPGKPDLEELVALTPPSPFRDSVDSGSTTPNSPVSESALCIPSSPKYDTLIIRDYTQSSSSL
Summary of the method: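 Compounds first screened in duplicate at 25 uM, then in concentration series up to 50 uM if over threshold. Radioligand displacement on rat whole-brain membranes, filtration and scintillation counting after 1.5 h; binding loss relative to DMSO.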

**Q.** For `Cc1cc(C)c(O)c(C)c1`, which outcome [1] is on record?
**A.** The outcome was “inactive”.

**Q.** What does the source list for `CCCOc1sc(C(=O)N2CCC(c3cc(CN)ccc3F)CC2)c(C)c1Br`?
**A.** AC50 [1]: 25.9 µM (active); AC50 [2]: 11.1 µM (active); AC50 [3]: 17.3 µM (active); AC50 [4]: 3.95 µM (active); AC50 [5]: 23.2 µM (active); AC50 (Adra2b (gene 24174)): 6.34 µM (active); AC50 [6]: 23.2 µM (active); AC50 [7]: 23.2 µM (active); AC50 [8]: 11 µM (active)

**Q.** How did the AC50 [9] turn out when `CN1CCC[C@H]1c1cccnc1` was run?
**A.** The AC50 was 25 µM (active).

**Q.** How did the outcome [8] turn out when `CC(=O)CC(C)(C)O` was run?
**A.** The outcome was “inactive”.

**Q.** How did the AC50 [10] turn out when `Cc1oc(-c2ccccc2)nc1CCOc1ccc(C[C@H](Nc2ccccc2C(=O)c2ccccc2)C(=O)O)cc1` was run?
**A.** Its AC50 is 46 µM (active).

**Q.** And the AC50 [1]?
**A.** Its AC50 is 25 µM (active).

**Q.** And the AC50 [5]?
**A.** Its AC50 is 35.6 µM (active).

**Q.** And the outcome [11]?
**A.** Its outcome is “inactive”.

**Q.** What about the outcome [12] of the same compound?
**A.** Its outcome is “inactive”.

**Q.** What about the outcome [8] of the same compound?
**A.** The outcome was “inactive”.

**Q.** What does the source list for `CC[C@H](c1ccc(O)cc1)[C@@H](CC)c1ccc(O)cc1`?
**A.** outcome [12]: inactive; AC50 [13]: 1.77 µM (active); outcome [14]: inactive; AC50 [8]: 5.14 µM (active)

**Q.** For `O=C(O)c1ccccc1C(c1ccc(O)cc1)c1ccc(O)cc1`, which outcome [6] is on record?
**A.** The outcome was “inactive”.

**Q.** With `CN1CCN(c2ccccc2/C=C2\SCCN(c3ccc(Cl)c(Cl)c3)C2=O)CC1` as the compound, how does the AC50 [1] read?
**A.** Its AC50 is 6.07 µM (active).

**Q.** What about the AC50 [2] of the same compound?
**A.** Its AC50 is 11.9 µM (active).

**Q.** What about the AC50 [4] of the same compound?
**A.** Its AC50 is 2.29 µM (active).

**Q.** How did the outcome [4] turn out when `CC(C)CCCCCCOC(=O)CCCCC(=O)OCCCCCCC(C)C` was run?
**A.** The outcome was “inactive”.

**Q.** And the outcome [15]?
**A.** Its outcome is “inactive”.

**Q.** What about the outcome [6] of the same compound?
**A.** Its outcome is “inactive”.

**Q.** Which outcome [8] does the source give for `COCC(C)OCC(C)O` (stereo not given) here?
**A.** The outcome was “inactive”.

**Q.** For `O=c1c(-c2ccc(O)cc2)coc2cc(O)ccc12`, which outcome [4] is on record?
**A.** Its outcome is “inactive”.

**Q.** And the outcome [6]?
**A.** The outcome was “inactive”.

**Q.** What about the outcome [14] of the same compound?
**A.** The outcome was “inactive”.

**Q.** And the outcome [8]?
**A.** Its outcome is “inactive”.

**Q.** For `Nc1cccc2c(N)cccc12`, which outcome [1] is on record?
**A.** The outcome was “inactive”.

**Q.** And the AC50 [5]?
**A.** The AC50 was 16.8 µM (active).

**Q.** Which outcome [8] does the source give for `c1ccc2c(c1)Cc1ccccc1-2` here?
**A.** The outcome was “inactive”.

**Q.** For `O=[N+]([O-])c1ccc(O)cc1`, which outcome [2] is on record?
**A.** The outcome was “inactive”.

**Q.** For `OC1CCCCC1`, which outcome [15] is on record?
**A.** The outcome was “inactive”.

**Q.** How did the outcome [1] turn out when `Oc1cc2ccccc2c2ccccc12` was run?
**A.** The outcome was “inactive”.

**Q.** What does the source list for `CCCCCCCC(=O)O`?
**A.** outcome [3]: inactive; outcome [9]: inactive; outcome (Adra2b (gene 24174)): inactive; outcome [13]: inactive; outcome [8]: inactive
